47 molecules from PubChem BioAssay AID2417 (National Center for Advancing Translational Sciences (NCATS), 2010) can be followed below.

Among all 140,000 compounds or so, about 4,300 (3.1%) were called active. Roughly 21% stayed inconclusive and do not appear here. The sample as a whole holds a higher share of actives than the screen did. Unmarked numbers belong to inactive results.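 How the source made its calls: active means readout at or below -70, meaning at least 70% loss of cells showing the perinucleolar compartment, a nuclear body marking cancer cells; inconclusive means readout between -30 and a set limit; inactive means the rest.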

This assay is described as follows: High Content Assay for Compounds that inhibit the Assembly of the Perinucleolar Compartment.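 Further: plate controls were DMSO wells for no effect and camptothecin positive control wells for full effect.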 As to conditions: PC3M PTB-GFP, PNC prevalence imaging, 16 h; at 10 µM; stronger effect = lower value. In outline: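 Compounds are pinned in duplicate onto adhered PC3M cells stably expressing GFP-tagged PTB and incubated 16 h at 37 C. Cells are then fixed, nuclei stained with Hoechst, and PNC-positive cells counted.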
`O=C(CCN1C(=O)c2ccccc2C1=O)NNC(=O)c1ccc(Cl)cc1Cl`: the activity change (PNC), negative = inhibition was 53%. Take `CCc1cccc(NC(=O)CCC(=O)O)c1`: the activity change (PNC), negative = inhibition was -102% (active).

On to `COc1ccc(C(=O)CN(C(=O)c2ccc(Cl)cc2)N2C(=O)c3ccccc3C2=O)cc1`, for which the activity change (PNC), negative = inhibition was -9.88%. As to `Cc1cccc(NC(=S)N(CCN(C)C)C(C)c2ccco2)c1` (configuration not stated), the activity change (PNC), negative = inhibition was 5.52%. Consider `Cc1cc([N+](=O)[O-])nn1CC(=O)Nc1ccc(Cc2ccncc2)cc1`, for which the activity change (PNC), negative = inhibition is -5.96%. Regarding `Cc1ccc(S(=O)(=O)/N=C(/Nc2ccccn2)c2ccc(Cl)cc2)cc1`, the activity change (PNC), negative = inhibition is -85% (active). In the case of `COC(=O)c1cn(-c2ccccc2)nc1-c1cccnc1`, the activity change (PNC), negative = inhibition is -22.9%. For `COc1ccccc1C1SCCN1C(=O)c1ccc([N+](=O)[O-])cc1` (configuration not stated), the activity change (PNC), negative = inhibition was 15%. For the molecule `COC(=O)c1sccc1NC(=O)COc1ccc(Cl)cc1`, the activity change (PNC), negative = inhibition was -3.53%.

As to `Cc1ccc(CNC(=O)C2CC(c3ccccc3[N+](=O)[O-])=NO2)o1` (configuration not stated), the activity change (PNC), negative = inhibition was -9.83%. Regarding `CCOC(=O)C1CCN(c2ncnc3c2oc2ccc(Br)cc23)CC1`, the activity change (PNC), negative = inhibition was 11.1%.

On to `CCCSC(=S)NC1CCS(=O)(=O)C1` (configuration not stated), for which the activity change (PNC), negative = inhibition was -6.42%. For `CCOC(=O)c1c(C)[nH]c(C(=O)NCc2ccccc2OC)c1C`, the activity change (PNC), negative = inhibition is 4.85%. For the molecule `Cc1ccc(NC(=O)Cn2cccc2C2=NC(c3ccccc3)CO2)c(C)c1` (configuration not stated), the activity change (PNC), negative = inhibition was 17.1%. Consider `O=C(Oc1ccccc1C(=S)N1CCCCC1)c1cc([N+](=O)[O-])cc([N+](=O)[O-])c1`, for which the activity change (PNC), negative = inhibition was -100% (active). `COc1ccc(/C(N)=N/OC(=O)CCCc2ccccc2)cc1`: the activity change (PNC), negative = inhibition is -16.1%. To `COc1cccc(/C=N/NC(=O)c2cccc([N+](=O)[O-])c2)c1OS(=O)(=O)c1ccc(C)cc1` belongs 20.7%. Regarding `O=C(COc1ccc(Cl)cc1)N1CCN(S(=O)(=O)c2ccc(Cl)cc2)CC1`, the activity change (PNC), negative = inhibition is -28.2%.

As to `NS(=O)(=O)c1ccc(CCNC(=S)Nc2ccc(S(N)(=O)=O)cc2)cc1`, the activity change (PNC), negative = inhibition was 74.6%. As for `O=C(CC(NS(=O)(=O)c1ccc(Cl)cc1)c1ccco1)NC1CCCC1` (configuration not stated), the activity change (PNC), negative = inhibition is -84.2% (active). On to `Cc1ccc(N(C(=O)c2ccc(CN3CCOCC3)o2)C(C(=O)NCCC(C)C)c2cccs2)c(C)c1` (configuration not stated), for which the activity change (PNC), negative = inhibition was 4.19%. For the molecule `O=C(NNC(=S)NCc1ccccc1)c1ccc(OC(F)F)cc1`, the activity change (PNC), negative = inhibition was -4.88%. Consider `O=C(COC(=O)c1cc(-c2cccs2)nn1-c1ccccc1)Nc1cc([N+](=O)[O-])ccc1Cl`, for which the activity change (PNC), negative = inhibition is 21.6%. In the case of `Cc1ccc(-c2nc(CS(=O)CC(=O)NC3CCCC3)c(C)o2)cc1` (configuration not stated) it was -106% (active). Consider `COc1ccc(C(=O)NNS(=O)(=O)c2ccc(C)cc2)cc1`, for which the activity change (PNC), negative = inhibition was -23.7%. Regarding `CN(c1ccccc1)c1nc(N)c([N+](=O)[O-])c(NCc2ccco2)n1`, the activity change (PNC), negative = inhibition is 22%.

As to `COCC(=O)Nc1cc(C(=O)OC)cc(C(=O)OC)c1`, the activity change (PNC), negative = inhibition was 0.32%. As for `CC(=O)NC1=NN(C(C)=O)C(C)(c2ccc(C)cc2)S1` (configuration not stated), the activity change (PNC), negative = inhibition is 54.1%.

Take `CCc1nnc(NC(=O)C2CCCN2S(=O)(=O)c2ccccc2)s1` (configuration not stated): the activity change (PNC), negative = inhibition is 0.753%. To `Cc1ccccc1NC(=O)CNc1ccccc1N1CCCCC1` belongs -94.9% (active); to `Cc1nn(Cc2ccccc2)c(C)c1C(=O)NCCN1C(=O)S/C(=C\c2ccc(F)cc2)C1=O`, 37%. For `CCOc1cccc(-n2nnnc2-c2ccc(OC)cc2)c1`, the activity change (PNC), negative = inhibition is -83.5% (active). For the molecule `COC(=O)c1sccc1NC(=O)c1cc(OC)c(OC)c(OC)c1`, the activity change (PNC), negative = inhibition is 81.2%. `O=C(COC(=O)/C=C/c1nc2ccccc2s1)Nc1ccccc1Oc1ccccc1`: the activity change (PNC), negative = inhibition is -108% (active). Take `COc1ccccc1C(=O)N1CC2(C)CC1CC(C)(C)C2` (configuration not stated): the activity change (PNC), negative = inhibition was -20.8%. In the case of `COC(=O)c1ccc2c(c1)S(=O)(=O)NC(=NCCCN1CCOCC1)S2` it was -119% (active); in that of `COc1cccc(CNCCc2c[nH]c3ccccc23)c1OCc1ccccc1F`, 9.41%. To `CCCCn1c(O)c(N=NC(=O)Cn2c(C(F)(F)F)nc3ccccc32)c2ccccc21` belongs -20%; to `CC(CNc1ccc([N+](=O)[O-])cc1)NC(=O)c1ccccc1Br` (configuration not stated), 3.05%; to `CCc1ccc(Oc2coc3cc(OC(=O)c4cc5ccccc5oc4=O)ccc3c2=O)cc1`, 2.64%. To `CCOC(=O)c1c(NC(=O)c2ccc(Br)o2)sc2c1CCCC2` belongs 2.82%. As for `CC(=O)N/C(=C/c1ccc(OC(F)F)cc1)C(=O)O`, the activity change (PNC), negative = inhibition is -25.2%. Regarding `O=C(OCN1C(=O)c2ccccc2C1=O)/C(=C\c1ccco1)NC(=O)c1ccccc1`, the activity change (PNC), negative = inhibition is 73.8%. With `c1ccc(-n2nc3ccccc3n2)cc1`, the activity change (PNC), negative = inhibition was -3.58%. To `COc1cc(NC(=S)NNC(=O)CC(C)C)c(OC)cc1Cl` belongs 20.5%. `Cc1nn(-c2ccccc2)c(-n2cccc2)c1C(=O)O`: the activity change (PNC), negative = inhibition was 4.84%. To `CCOc1ccccc1NC(=O)Nc1cc(OC)ccc1OC` belongs 48.5%.
